From PubChem BioAssay come the findings set out here.

This assay is described as follows: EMT-state selective cytotoxicity in co-culture – imaging, PC-3E GFP, TEM4-18 mCherry, primary screen (AID 1345086).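 On all read-outs here: cells exposed to compound for 72 h before imaging.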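 On red/green cell ratio (normalised): normalised mesenchymal count divided by normalised epithelial count so high means epithelial killing.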 The conditions noted are these: PC-3E GFP / TEM4-18 mCherry co-culture, imaging cell counts, at 1 µM; for red/green cell ratio (normalised): actives lie on both sides, counts scaled to control wells, 1 = unselective.
[1] abbreviates: measured here: epithelial PC-3E GFP cell survival.
Setting [2] is: measured here: mesenchymal TEM4-18 mCherry cell survival.

Calls of active or inactive are those of the source.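 How the source made its calls: active means compounds killing one labelled cell type while sparing the other, by normalised counts and ratio limits, not self-fluorescent; inactive means the rest.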

For `CC1CC2OC2/C=C/C(O)CC(=O)O1` (stereo not given), the red/green cell ratio (normalised) was 0.97 (inactive). Moreover, the normalised cell number under setting [1] worked out at 1.06. Under setting [2], this compound showed a normalised cell number of 1.02.
In the same order, the values of `CC(=O)OCC[C@H](C)CCC=C(C)C` are 1.13 (inactive), 1 and 1.13.
In the same order, the values of `C[C@H]1[C@H]2CCC3C4CC=C5C[C@@H](N(C)C)CC[C@]5(C)C4CC[C@@]32CN1C` (stereo not given in full) are 0.93 (inactive), 0.89 and 0.83.
Take `COC(=O)C[C@@H]1C2(C)C(=O)[C@@H](CC3=C4CC(O)O[C@@H](c5ccoc5)[C@]4(C)CCC32)[C@H](O)C1(C)C` (stereo not given in full): the red/green cell ratio (normalised) is 1.16 (inactive). Under setting [1], this compound yielded a normalised cell number of 0.99. Moreover, the normalised cell number under setting [2] was 1.14.
`CC(CC(=O)N1C(=O)OC[C@H]1c1ccccc1)N1C(=S)OC[C@@H]1c1ccccc1` (stereo not given in full): the red/green cell ratio (normalised) was 0.97 (inactive). Also, under setting [1], the normalised cell number is 1.02. The normalised cell number under setting [2] stood at 0.99.
In the same order, the values of `CC1CCCC(O)/C=C/C(O)C(=O)c2c(O)cc(O)cc2CC(=O)O1` (stereo not given) are 1.11 (inactive), 0.89 and 0.99.
Take `O=C(O)C(O)C(O)C(O)C(O)C(=O)O` (stereo not given): the red/green cell ratio (normalised) is 1.01 (inactive). Also, the normalised cell number under setting [1] worked out at 1.04. Under setting [2], the normalised cell number was 1.05.
In the same order, the values of `O=S(=O)([O-])OC[C@H]1O[C@@](COS(=O)(=O)[O-])(O[C@H]2O[C@H](COS(=O)(=O)[O-])[C@@H](OS(=O)(=O)[O-])[C@H](OS(=O)(=O)[O-])[C@H]2OS(=O)(=O)[O-])[C@@H](OS(=O)(=O)[O-])[C@@H]1OS(=O)(=O)[O-].[Al+3].[Na+].[Na+].[O-2].[O-2].[OH-]` are 0.81 (inactive), 1.15 and 0.93.
The like results for `COC(=O)CC1C(C)(C)C(OC(C)=O)[C@@H]2[C@@H](OC(C)=O)[C@]34O[C@@]2(O)C1(C)C3CC[C@]1(C)C4=CC(=O)O[C@H]1c1ccoc1` (stereo not given in full) were, in that order, 1.07 (inactive), 0.89 and 0.95.
Consider `C=CC(C)(C)c1cccc2[nH]c3c(c12)C[C@@H]1CC[C@@]2(O)C4=CC(=O)[C@@H]5O[C@@]4(CC[C@]2(C)[C@@]31C)CC5(C)C`, for which the red/green cell ratio (normalised) is 1 (inactive). The compound also displayed a normalised cell number under setting [1] of 1.11. The compound also yielded a normalised cell number under setting [2] of 1.11.
`COC(=O)c1cc(Br)ccc1Cl`: the red/green cell ratio (normalised) is 1.04 (inactive). Under setting [1], this compound gave a normalised cell number of 1.12. The normalised cell number under setting [2] was 1.17.
The like results for `COC(=O)c1c[nH]c2c(OC)c(F)c(F)cc2c1=O` were, in that order, 1.14 (inactive), 1.06 and 1.21.
The like results for `Cc1nc(COP(=O)(O)O)cc(CN(CCN(CC(=O)O)Cc2cc(COP(=O)(O)O)nc(C)c2[O-])CC(=O)O)c1[O-].[Mn+2]` were, in that order, 0.88 (inactive), 1.27 and 1.12.
In the same order, the values of `CC1=C(/C=C/C(C)=C/C=C/C(C)=C/C=C/C=C(C)/C=C/C=C(C)/C=C/C2=C(C)C(=O)C(O)CC2(C)C)C(C)(C)CC(O)C1=O` (stereo not given) are 1.11 (inactive), 0.97 and 1.08.
As to `COc1cc(C(=O)O)cc(C)c1C(=O)CC(C)O` (stereo not given), the red/green cell ratio (normalised) is 0.9 (inactive). Further, the normalised cell number under setting [1] is 1.04. Besides, the normalised cell number under setting [2] came to 0.94.
`COC1=CC[C@@]2(C)[C@@](O)(CC[C@H]3Cc4c([nH]c5ccccc45)[C@@]32C)[C@@]12CC(=O)[C@](O)(C(C)(C)OC(C)=O)O2`: the red/green cell ratio (normalised) is 0.97 (inactive). This compound also yielded a normalised cell number under setting [1] of 1.15. The compound also came in with a normalised cell number under setting [2] of 1.11.
As to `CC(CC(=O)N1CCOC1=O)N1C(=S)OC[C@@H]1c1ccccc1` (stereo not given in full), the red/green cell ratio (normalised) is 1.05 (inactive). Also, under setting [1], the normalised cell number amounted to 0.85. Also, under setting [2], the normalised cell number came out at 0.89.
In the same order, the values of `COc1cc([C@@H]2c3cc4c(cc3[C@H](O)C3COC(=O)[C@H]32)OCO4)cc(OC)c1OC` (stereo not given in full) are 1.4 (inactive), 0.16 and 0.22.
The like results for `CC(C)(C)OC(=O)NCCCC(NC(=O)C(Cc1ccccc1)NC(=O)OC(C)(C)C)C(=O)O` (stereo not given) were, in that order, 0.88 (inactive), 1.24 and 1.1.
For the compound `CC1CCC2(OC1)OC1CC3C4CCC5C[C@@H](O)CCC5(C)C4=CCC3(C)C1[C@@H]2C` (stereo not given in full), the red/green cell ratio (normalised) was 0.87 (inactive). The normalised cell number under setting [1] was found to be 1.08. Also, the normalised cell number under setting [2] came out at 0.94.
Regarding `CC(=O)NCCc1ccc(O)c(-c2c(O)c(O)c3c(c2O)C(=O)c2c(cc(O)c(C(=O)O)c2C(=O)O)C3=O)c1`, the red/green cell ratio (normalised) is 1.13 (inactive). For the same compound, under setting [1], the normalised cell number amounted to 0.95. Under setting [2], the normalised cell number is 1.07.
Turning to `COC(=O)[C@@H]1OC(=O)C2OC23[C@@]1(C)CCC1[C@@]2(C)CCC(=O)C(C)(C)C2C[C@@H](OC(C)=O)[C@]13C` (stereo not given in full), the red/green cell ratio (normalised) is 1.04 (inactive). This compound also displayed a normalised cell number under setting [1] of 1.06. The compound also displayed a normalised cell number under setting [2] of 1.11.
In the same order, the values of `O=Cc1ccccc1O[C@@H]1O[C@H](CO)[C@H](O)[C@@H](O)[C@H]1O` are 0.97 (inactive), 0.92 and 0.9.
Take `COc1cc2c(c3oc4ccccc4c(=O)c13)[C@@H]1C=CO[C@@H]1O2`: the red/green cell ratio (normalised) was 0.91 (inactive). This compound yielded a normalised cell number under setting [1] of 0.44. The normalised cell number under setting [2] was determined as 0.4.
On to `C/C1=C\[C@H](C)C[C@H](C)[C@@H](C)OC(=O)[C@H](Cc2ccccc2)NC(=O)[C@@H](C)C(=O)C(C)C1O` (stereo not given in full), for which the red/green cell ratio (normalised) is 0.99 (inactive). The compound also returned a normalised cell number under setting [1] of 1.08. The normalised cell number under setting [2] is 1.06.
As for `C=C1C[C@]23C[C@@]1(O)CC[C@H]2[C@@]12C=C[C@H](O)[C@](C)(C(=O)O1)[C@H]2[C@@H]3C(=O)O`, the red/green cell ratio (normalised) was 1.1 (inactive). Under setting [1], the normalised cell number came to 0.93. Under setting [2], this compound gave a normalised cell number of 1.02.
For `COC(=O)C[C@@H]1C2(C)C(=O)[C@@H](CC3C2CC[C@]2(C)C3CC(=O)O[C@H]2c2ccoc2)[C@H](OC(C)=O)C1(C)C` (stereo not given in full), the red/green cell ratio (normalised) is 0.92 (inactive). Under setting [1], this compound registered a normalised cell number of 1.04. In addition, the normalised cell number under setting [2] amounted to 0.95.
Take `CO/N=C(/C(=O)NC1C(=O)N2C(C(=O)O)=C(C[N+]3(C)CCCC3)CSC12)c1csc(N)n1` (stereo not given): the red/green cell ratio (normalised) was 1.01 (inactive). This compound also gave a normalised cell number under setting [1] of 1.21. The compound further returned a normalised cell number under setting [2] of 1.22.
For the compound `COC(=O)C[C@@H]1C2(C)C(=O)[C@@H](CC3=C4CC(=O)O[C@@H](c5ccoc5)[C@]4(C)CCC32)[C@H](OC(C)=O)C1(C)C` (stereo not given in full), the red/green cell ratio (normalised) was 1.06 (inactive). For the same compound, under setting [1], the normalised cell number came to 0.96. The compound also had a normalised cell number under setting [2] of 1.02.
As to `CC(C)=CCCC(C)C1CC[C@@]2(C)C3=C(CC[C@]12C)C1(C)CC[C@H](O)C(C)(C)C1CC3` (stereo not given in full), the red/green cell ratio (normalised) is 1.05 (inactive). Under setting [1], the normalised cell number turned out to be 1.09. Under setting [2], this compound gave a normalised cell number of 1.14.
`CCOC(=O)O[C@]1(C(=O)COC(=O)CC)CCC2C3CCC4=CC(=O)C=C[C@]4(C)C3[C@@H](O)C[C@@]21C` (stereo not given in full): the red/green cell ratio (normalised) was 0.87 (inactive). This compound also gave a normalised cell number under setting [1] of 1.29. For the same compound, under setting [2], the normalised cell number was found to be 1.13.
On to `COc1c(N2CC[C@@H](CN)C2)c(F)cc2c(=O)c(C(=O)O)cn(CCCN3C(=O)c4ccccc4C3=O)c12`, for which the red/green cell ratio (normalised) is 1.07 (inactive). The compound further returned a normalised cell number under setting [1] of 1.03. The same compound had a normalised cell number under setting [2] of 1.1.
In the same order, the values of `COC(=O)[C@]12Oc3c(c(O)cc4c3C3C=C[C@]5(C4)C(=C(O)c4c(O)cc(C)cc4[C@@H]5OC(C)=O)C3=O)C(O)=C1C(=O)C=C[C@@H]2O` are 0.99 (inactive), 0.87 and 0.86.
In the same order, the values of `CC(CC(=O)N1C(=O)OC[C@@H]1Cc1ccccc1)N1C(=S)OC[C@H]1c1ccccc1` (stereo not given in full) are 0.87 (inactive), 1.17 and 1.02.
As for `c1ccc(SCC2CCCNC2)cc1` (stereo not given), the red/green cell ratio (normalised) was 0.86 (inactive). Besides, the normalised cell number under setting [1] is 1.24. Further, the normalised cell number under setting [2] came out at 1.06.
